± gives the standard deviation.
Tested on: Streptococcus suis HE06
Test: percent growth relative to DMSO control; higher = less growth inhibition
Conditions: 10 µM; incubation time 18 h
Procedure: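 CLSI broth microdilution: 5x10^4 CFU of Streptococcus suis (strain P1/7 or HE06) incubated with 10 µM Pathogen Box compound in cation-adjusted Mueller Hinton broth, 37 °C, 5% CO2, 18 h. Growth read as OD600 and expressed as percent of the DMSO-treated control (100%); mean ± SD of three independent experiments.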

| Compound | percent growth [%] |
| --- | --- |
| CO/C=C(/C(=O)OC)c1ccccc1Oc1cc(Oc2ccccc2C#N)ncn1 | 76.8 ± 3.1 |
| CC1(C)OB(O)c2ccc(C3=NOC(c4cc(Cl)c(F)c(Cl)c4)(C(F)(F)F)C3)cc21 (centres undefined) | 15.4 ± 15 |
| Cc1cccc(C(=O)Nc2ccnc(N(C)C3CCN(CC(C)C)CC3)c2)c1 | 95.9 ± 30 |
| Cc1nn(C)c(C)c1NS(=O)(=O)c1c(Cl)cc(-c2ccnc(N3CCNCC3)c2)cc1Cl | 94.8 ± 29 |
| O=C1O[C@@H](COc2ccon2)CN1c1cc(F)c(C2=CCN(Cc3ccccc3)CC2)c(F)c1 | 2.62 ± 3.7 |
| CC(C)(C)C(O)C(Oc1ccc(-c2ccccc2)cc1)n1cncn1 (centres undefined) | 86.7 ± 8.5 |
| CCc1nn(C)c(C(=O)NCc2ccc(Oc3ccc(C)cc3)cc2)c1Cl | 82.6 ± 11 |
| Cc1nn(Cc2ccccc2)c(Cl)c1C(=O)NC1CCCCCC1 | 107 ± 13 |
| CO/N=C(\C(=O)OC)c1ccccc1CO/N=C(\C)c1cccc(C(F)(F)F)c1 | 102 ± 17 |
| CO[C@@H]1CN(c2ccc(C#CC3(O)CN4CCC3CC4)c(Cc3ccccc3)n2)C[C@H]1O (some centres undefined) | 108 ± 2.9 |
| O=C1O[C@@H](CO)CN1c1cc(F)c(C2=CCN(Cc3ccccc3)CC2)c(F)c1 | 3.88 ± 0.8 |
| CC1COC(Cn2cncn2)(c2ccc(Oc3ccc(Cl)cc3)cc2Cl)O1 (centres undefined) | 77 ± 5.4 |
| Nc1c2c(nc3sc4c(c13)CCCC4)CCCC2 | 76.3 ± 20 |
| Cc1cc(C2=NOC(c3cc(Cl)c(F)c(Cl)c3)(C(F)(F)F)C2)ccc1C(=O)NCc1ccc2c(c1)C(C)(C)OB2O (centres undefined) | 60.3 ± 9.8 |

From the supplement of paper PMC7866885, “A novel bicyclic 2,4-diaminopyrimidine inhibitor of Streptococcus suis dihydrofolate reductase” (PeerJ, 2021)
